The record followed here is PubChem BioAssay (NCATS).

In test [1] the target is Lysosomal acid glucosylceramidase (Homo sapiens) (UniProt P04062). The experiment in a line: Glucocerebrosidase-p2 (AID 348; in the data active = potency below about 10 µM; note: potency is the fitted concentration of half-maximal effect). The conditions noted are these: purified GBA, blue fluorogenic substrate, 40 min. Put shortly: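 Normal human glucocerebrosidase (0.2 nM) with blue fluorogenic substrate (80 uM final) in citrate/phosphate pH 5.9 with 10mM sodium taurocholate, 0.01% tween-20; 40 min RT, NaOH/glycine stop; fluorescence Ex 365/Em 440; AC50 from a titration from 0.6 nM upwards.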

Test [2] in a line: AP1 Signaling Pathway (AID 357).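 Note: ME-180 reporter cells stimulated with EGF at its EC50 level; % is set by controls: 0 for no effect and ±100 for the full control effect.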 The conditions noted are these: ME-180 AP-1-bla reporter, EGF-induced, beta-lactamase ratio, 5 h; at 7.69 µM (top of the series) unless noted. Put shortly:
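Beta-lactamase reporter under AP-1 response element, ME-180 background. Stimulus: EC50 EGF. Compound exposure 5 h, 37 °C. Detection: CCF4, 2.5 h RT, 460/530 nm. Values: AC50 from titration.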

Test [3] has as its target Cytochrome P450 1A2 (Homo sapiens) (UniProt P05177). Kind of test: p450-cyp1a2 (AID 410; calls by dose curve; note: potency is the fitted concentration of half-maximal effect;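 for activity change, negative = inhibition: -100% = full effect of reference inhibitor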). The conditions noted are these: recombinant CYP1A2, luciferin-ME demethylation, luminescence; series mostly up to 57 µM. Put shortly:
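O-Demethylation of luciferin 6' methyl ether by human CYP1A2 is monitored as luciferase luminescence. Substrate sits at Km (100uM); enzyme is 20nM. Values are scaled to 57 uM furafylline as maximal inhibition.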

Test [4] in a line: NFAT Signaling Pathway (AID 444).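 Note: carbachol stimulus at about its EC50 of 1 µM final; % is set by controls: 0 for no effect and ±100 for the full control effect.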 The conditions noted are these: Jurkat NFAT-bla M1, carbachol, beta-lactamase ratio, 5 h; at 7.69 µM (top of the series) unless noted. Put shortly:
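Jurkat cells with NFAT-driven β-lactamase reporter and co-expressed M1 receptor, stimulated with carbachol (final 1 uM, ~EC50), compound titration, 5 h at 37 °C. CCF4 loaded 1 h at RT; 460/530 nm ratio gave %activity and AC50.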

The nature of test [5]: Stat Signaling Pathway (AID 446).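 Note: ME-180 cervical cancer cells given 40 pM IL-6 alongside compound; SIE-controlled beta-lactamase reporter measured as 460/530 nm FRET emission ratio; % is set by controls: 0 for no effect and ±100 for the full control effect.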 Conditions: ME-180 (cervical carcinoma) SIE beta-lactamase reporter, IL-6 stimulated, 5 h; at 7.69 µM (top of the series) unless noted. Put shortly:
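FRET read-out (405 nm excitation, 460/530 nm emission) of a beta-lactamase reporter under a STAT-inducible element in ME-180 cervical carcinoma cells. Cells with compound receive 40 pM IL-6 for 5 h. Values are normalised to AC90 stimulation and AC90 JAK-inhibitor controls.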

The target of test [6] is Glucocorticoid receptor (Homo sapiens) (UniProt P04150). Kind of test: GR-EFC Redistribution (AID 451; calls by dose curve; note: potency is the fitted concentration of half-maximal effect). The conditions noted are these: CHO-K1 GR-EFC translocation, beta-gal luminescence, 2 h. Put shortly:
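CHO-K1 cells expressing nuclear EA and GR-ED fragments of b-gal; compounds titrated up to 46 uM final, 2 h at 37 C. GR nuclear translocation read as complemented b-gal luminescence after 1 h RT detection.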

Test [7] concerns the target Mitogen-activated protein kinase 10 (Mus musculus) (UniProt Q61831). The experiment in a line: JNK3 AlphaScreen Assay (AID 530).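 Note: kinase came from lysate of stimulated human HepG2 cells; signal reports phosphorylation of biotinylated GST-cJun 1-79 at Ser73 with 10 µM ATP; % is set by controls: 0 for no effect and ±100 for the full control effect.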 Conditions: JNK3 lysate, c-Jun phosphorylation; series mostly up to 57.1 µM. Put shortly:
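Activity was read by AlphaScreen after JNK3-containing HepG2 lysate (cytokine pre-activated) phosphorylated biotinylated GST-cJun with 10 uM ATP at room temperature. Phospho-Ser73 cJun antibody with Protein-A acceptor beads provided detection.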
(In general: Alpha assays give light when donor and acceptor beads are brought close together.)

The target of test [8] is 3',5'-cyclic-AMP phosphodiesterase 4B (Homo sapiens) (UniProt Q07343). The experiment in a line: qHTS Assay for Inhibitors of PDE-IV (AID 607; active = well fitted activation curve with a large enough effect in the main read-out, with a control signal flat, not every such curve was filed as active; note: % of control where 0% means no effect). Conditions: HEK293 ACTOne CNG channel cells, membrane potential fluorescence; series mostly up to 22.9 µM. Put shortly:
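Cell-based read-out of cAMP via a modified cyclic nucleotide-gated channel and membrane potential dye (535/590 nm) in HEK293 cells expressing PDE4 endogenously. Compounds tested up to 22.9 uM final; 100 uM RO 20-1724 reference.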
A general note: qHTS replaces the single test concentration by a dilution series.

For test [9], the target named is Cytochrome P450 3A4 (Homo sapiens) (UniProt P08684). Kind of test: qHTS Assay for Activators of Cytochrome P450 3A4 (AID 885; active = well fitted curve in the direction sought with a large enough effect; an effect the other way counts as inactive or inconclusive; note: nearly all actives have a fitted effect of over 65% in size; note: potency is the fitted concentration of half-maximal effect). The conditions noted are these: recombinant CYP3A4, Luciferin-PPXE luminescence, 60 min; series mostly up to 57.1 µM. Put shortly: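 Luminescent readout of luciferin formed from 25 uM Luciferin-PPXE (KM level) by 20 nM CYP3A4 in 200 mM KPO4, with 60 min NADPH-driven reaction at room temperature after 10 min compound exposure. Ketoconazole (57 uM) defined 100% inhibition.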

Test [10] can be described thus: qHTS Assay for Lipid Storage Modulators (AID 1519; calls by dose curve). Conditions: Drosophila S3 cells, BODIPY lipid droplet/cell ratio, laser cytometry, cells loaded with oleic acid; for activity change, negative = inhibition: at 57.5 µM (top of the series). Put shortly: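 Cells seeded at 5,000 per well were treated with compounds over a concentration series and loaded with oleic acid (400 uM, as added). Lipid droplet fluorescence (488 nm excitation, 500-530 nm channel) was read by laser-scanning cytometry and normalized to 20 uM Triacsin C.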

Test [11] is described as follows: Primary qHTS for small molecule stabilizers of the endoplasmic reticulum resident proteome: Secreted ER Calcium Modulated Protein (SERCaMP) assay (AID 1508630; active = well fitted curve in the direction sought with a large enough effect; an effect the other way counts as inactive or inconclusive; note: % is set by controls: 0 for no effect and ±100 for the full control effect). Conditions: SH-SY5Y GLuc-SERCaMP (Gaussia luciferase released on ER calcium loss) secretion, thapsigargin, luminescence; series mostly up to 38.4 µM. Put shortly: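 The SH-SY5Y reporter protocol was run at 3 concentrations up to 38.3 uM (primary) or 11 concentrations (follow-up): 16 h compound, 100 nM thapsigargin for 4 h, then extracellular luciferase luminescence.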

The target of test [12] is Cytochrome P450 3A4 (Homo sapiens) (UniProt P08684). Kind of test: qHTS Assay for Inhibitors and Substrates of Cytochrome P450 3A4 (AID 884; active = well fitted curve in the direction sought with a large enough effect; an effect the other way counts as inactive or inconclusive; note: nearly all actives have a fitted effect of over 50% in size; note: potency is the fitted concentration of half-maximal effect). Conditions: recombinant CYP3A4, Luciferin-PPXE luminescence; series mostly up to 57.1 µM. Put shortly:
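Luminescent readout of luciferin produced by CYP3A4 (20 nM) dealkylation of Luciferin-PPXE, 25 uM (its KM). NADPH-driven reaction ran 60 min at RT after 10 min compound preincubation; data scaled to 57 uM ketoconazole as 100% inhibition.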

The mark [13] stands for this setting: measured here: cell count channel max response.
Setting [14] is: measured here: lipid channel max response.

Results filed as inconclusive are left out. Active and inactive are the calls of the source. Unless noted, calls come from the whole dose curve; as a rule, active = well fitted curve in either direction with a large enough effect (not every such curve was filed as active); inconclusive = small, poorly fitted or top-dose-only effect, or another doubt; inactive = flat fitted curve, though single readings scatter. Some results are limits rather than exact numbers.

Cytochrome P450 1A2 (Homo sapiens), sequence (P05177 whole entry, looked up): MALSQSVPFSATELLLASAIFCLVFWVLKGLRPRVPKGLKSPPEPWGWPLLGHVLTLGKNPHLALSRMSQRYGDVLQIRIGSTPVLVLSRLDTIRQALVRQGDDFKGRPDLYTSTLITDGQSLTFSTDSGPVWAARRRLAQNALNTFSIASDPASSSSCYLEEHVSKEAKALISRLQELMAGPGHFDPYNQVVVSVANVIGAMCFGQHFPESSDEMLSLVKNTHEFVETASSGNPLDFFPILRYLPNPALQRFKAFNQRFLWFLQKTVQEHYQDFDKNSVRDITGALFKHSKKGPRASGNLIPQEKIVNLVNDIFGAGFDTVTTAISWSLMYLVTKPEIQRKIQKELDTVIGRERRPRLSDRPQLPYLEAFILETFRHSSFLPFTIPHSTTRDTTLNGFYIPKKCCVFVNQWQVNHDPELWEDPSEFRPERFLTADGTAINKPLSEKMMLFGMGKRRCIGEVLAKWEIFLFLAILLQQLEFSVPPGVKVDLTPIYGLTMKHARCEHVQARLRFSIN
Cytochrome P450 3A4 (Homo sapiens), sequence (P08684 whole entry, looked up): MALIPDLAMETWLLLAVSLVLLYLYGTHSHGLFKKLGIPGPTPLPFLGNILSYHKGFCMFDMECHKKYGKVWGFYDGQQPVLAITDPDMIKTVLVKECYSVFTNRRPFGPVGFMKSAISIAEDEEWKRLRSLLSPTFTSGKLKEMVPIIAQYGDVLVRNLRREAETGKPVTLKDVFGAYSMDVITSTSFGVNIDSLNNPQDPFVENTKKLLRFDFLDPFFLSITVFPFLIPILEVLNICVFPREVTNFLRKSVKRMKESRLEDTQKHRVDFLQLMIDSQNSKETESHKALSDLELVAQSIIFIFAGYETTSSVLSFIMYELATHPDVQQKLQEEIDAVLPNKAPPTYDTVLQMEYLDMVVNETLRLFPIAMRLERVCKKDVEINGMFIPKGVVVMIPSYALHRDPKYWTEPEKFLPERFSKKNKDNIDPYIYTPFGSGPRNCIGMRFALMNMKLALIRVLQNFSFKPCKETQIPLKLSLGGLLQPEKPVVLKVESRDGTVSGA
3',5'-cyclic-AMP phosphodiesterase 4B (Homo sapiens), sequence (Q07343 whole entry, looked up): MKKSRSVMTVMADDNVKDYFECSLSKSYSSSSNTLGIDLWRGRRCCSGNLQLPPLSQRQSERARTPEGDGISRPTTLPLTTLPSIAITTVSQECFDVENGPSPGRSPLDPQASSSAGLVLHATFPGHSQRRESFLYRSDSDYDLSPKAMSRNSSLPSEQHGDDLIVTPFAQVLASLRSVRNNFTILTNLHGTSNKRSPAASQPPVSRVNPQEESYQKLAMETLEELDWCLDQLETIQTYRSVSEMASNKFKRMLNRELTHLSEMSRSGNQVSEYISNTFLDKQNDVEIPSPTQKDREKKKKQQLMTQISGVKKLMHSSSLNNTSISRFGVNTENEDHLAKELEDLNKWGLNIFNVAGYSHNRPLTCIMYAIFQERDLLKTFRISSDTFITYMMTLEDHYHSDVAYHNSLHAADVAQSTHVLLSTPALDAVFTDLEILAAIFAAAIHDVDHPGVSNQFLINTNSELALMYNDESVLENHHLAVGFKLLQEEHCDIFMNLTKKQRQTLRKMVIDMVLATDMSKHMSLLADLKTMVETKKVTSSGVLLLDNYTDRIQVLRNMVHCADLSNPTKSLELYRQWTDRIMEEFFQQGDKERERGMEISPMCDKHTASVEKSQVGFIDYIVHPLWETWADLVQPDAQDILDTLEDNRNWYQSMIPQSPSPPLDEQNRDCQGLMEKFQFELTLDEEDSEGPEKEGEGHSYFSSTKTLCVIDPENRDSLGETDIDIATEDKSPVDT
Glucocorticoid receptor (Homo sapiens), sequence (P04150 whole entry, looked up, the tested form may be a part): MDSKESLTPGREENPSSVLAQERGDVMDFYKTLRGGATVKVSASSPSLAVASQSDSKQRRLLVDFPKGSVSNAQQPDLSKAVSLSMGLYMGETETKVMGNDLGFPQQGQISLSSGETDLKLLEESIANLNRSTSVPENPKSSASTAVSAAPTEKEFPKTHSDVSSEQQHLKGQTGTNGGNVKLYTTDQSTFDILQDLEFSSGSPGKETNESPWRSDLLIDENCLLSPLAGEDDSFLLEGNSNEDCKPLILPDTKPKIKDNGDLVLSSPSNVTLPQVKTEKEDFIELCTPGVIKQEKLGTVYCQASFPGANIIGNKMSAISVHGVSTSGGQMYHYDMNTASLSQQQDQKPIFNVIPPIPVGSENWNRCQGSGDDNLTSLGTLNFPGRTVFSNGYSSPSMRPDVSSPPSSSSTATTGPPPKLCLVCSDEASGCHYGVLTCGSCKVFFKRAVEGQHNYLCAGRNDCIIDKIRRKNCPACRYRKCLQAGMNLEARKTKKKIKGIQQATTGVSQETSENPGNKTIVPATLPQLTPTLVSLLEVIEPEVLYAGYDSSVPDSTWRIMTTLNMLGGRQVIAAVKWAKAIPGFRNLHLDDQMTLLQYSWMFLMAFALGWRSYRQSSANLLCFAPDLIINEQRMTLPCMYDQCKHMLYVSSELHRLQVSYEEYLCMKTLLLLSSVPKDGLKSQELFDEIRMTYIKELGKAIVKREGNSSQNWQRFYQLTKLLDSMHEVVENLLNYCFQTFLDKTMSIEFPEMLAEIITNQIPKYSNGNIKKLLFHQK
Lysosomal acid glucosylceramidase (Homo sapiens), sequence (P04062 whole entry, looked up): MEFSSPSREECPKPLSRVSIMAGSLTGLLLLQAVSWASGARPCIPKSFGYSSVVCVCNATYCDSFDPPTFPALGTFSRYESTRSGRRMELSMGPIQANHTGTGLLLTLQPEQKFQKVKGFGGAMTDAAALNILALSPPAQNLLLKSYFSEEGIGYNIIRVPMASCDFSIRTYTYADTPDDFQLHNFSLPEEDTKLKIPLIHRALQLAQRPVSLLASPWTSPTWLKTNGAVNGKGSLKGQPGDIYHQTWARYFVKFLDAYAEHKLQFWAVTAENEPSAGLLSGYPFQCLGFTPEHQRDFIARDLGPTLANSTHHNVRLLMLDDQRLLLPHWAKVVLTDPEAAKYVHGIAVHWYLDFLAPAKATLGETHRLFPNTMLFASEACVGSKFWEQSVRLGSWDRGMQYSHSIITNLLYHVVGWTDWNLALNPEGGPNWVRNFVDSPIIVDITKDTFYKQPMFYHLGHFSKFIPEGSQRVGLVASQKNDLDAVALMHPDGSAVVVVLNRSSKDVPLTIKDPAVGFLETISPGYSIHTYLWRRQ

On to `COc1ccc(NC(=O)N2CC3(CCN(C(=O)c4ccc(OC)cc4)CC3)C2)cc1`, for which the Potency was > 11.4 µM (inactive) in [1] and > 46 µM (inactive) in test [6]. The activity change, negative = inhibition is -11.7% (inactive) in [2], 16.6% (inactive) in [4] and 3.98% (inactive) in test [10]. The Potency entry in test [3], in test [8], in test [9] and in test [11] was “inactive” in each case. Also, the activity, negative = inhibition in [5] is -5.3% (inactive). Further, in [7], the molecule was called inactive. For the same molecule, the max response came to 12.3% in test [10] (setting [13]) and 17.6% in test [10] (setting [14]).

Regarding `O=C(c1cnccn1)N1CCC[C@@]2(CCN(c3ccccc3)C2)C1`, the Potency was > 11.4 µM (inactive) in test [1], 15.8 µM (active) in test [3], > 46 µM (inactive) in test [6] and 7.94 µM (active) in [12]. Further, the activity change, negative = inhibition in test [2] is -15.8% (inactive); in [4] it was -3.48% (inactive); in test [10], -0.338% (inactive). Moreover, the activity, negative = inhibition in test [5] is -3.78% (inactive). For the same molecule, the outcome in test [7] was inactive. Moreover, the Potency entry in [8], in test [9] and in test [11] was “inactive” each time. The max response was 17% in test [10] (setting [13]) and 18.8% in test [10] (setting [14]).

`O=C(c1csnn1)N1CCC2(CC1)CN(c1ccccn1)C2`: the Potency was > 11.4 µM (inactive) in test [1], > 46 µM (inactive) in test [6] and 25.1 µM (active) in test [9]. For the same molecule, the activity change, negative = inhibition in test [2] was -7.48% (inactive); in [4] it was -19.4% (inactive); in test [10], 4.89% (inactive). Moreover, the Potency entry in test [3], in test [8], in test [12] and in test [11] was “inactive” each time. The activity, negative = inhibition in test [5] was -1.49% (inactive). Besides, the molecule was called inactive in [7]. In addition, the max response in test [10] (setting [13]) was found to be 15.6%; in test [10] (setting [14]), 22.2%.

With `N#Cc1cccc(NC(=O)N2CC[C@@]3(CCCNC3)C2)c1`, the Potency in test [1] is > 11.4 µM (inactive); in [6], > 46 µM (inactive). In addition, the results for the activity change, negative = inhibition in test [2], in test [4] and in test [10] were 9.42% (inactive), 9.18% (inactive) and 1.94% (inactive), respectively. For the same molecule, the Potency result in test [3], in test [8], in test [9] and in test [11] was “inactive” each time. The activity, negative = inhibition in [5] was -4.17% (inactive). For the same molecule, the molecule was classed as inactive in test [7]. The max response in test [10] (setting [13]) is -6.65%; in [10] (setting [14]) it was -1.99%.

As to `Cn1cccc1C(=O)N1CCC2(CC1)CCN(c1ccc(-c3ccccc3)cc1)CC2`, the Potency is > 11.4 µM (inactive) in test [1], 20 µM (active) in [3], > 46 µM (inactive) in [6] and 15.8 µM (active) in test [9]. Also, the figures for the activity change, negative = inhibition in test [2], in test [4] and in [10] were -19.9% (inactive), 11.4% (inactive) and -6.03% (inactive), respectively. For the same molecule, the activity, negative = inhibition in test [5] is -10.4% (inactive). Also, in [7], the result was inactive. The Potency entry in test [8] and in test [11] was “inactive” in each case. The max response was -2.01% in test [10] (setting [13]) and -7.47% in test [10] (setting [14]).
